From PubChem BioAssay
A selection: hits, their analogues and other compounds. The true share with any hit is near 3.5%.
14-3-3 Bad inh: disrupts binding of bovine 14-3-3 zeta to phospho-Bad peptide | 0.71% of 220,000 active | TR-FRET 14-3-3zeta/Dy647-pBad peptide displacement, 1 h | P63103 | inhibition, % at 21.7 µM;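 active = inhibition above about 70%, limit read from the data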;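 note: 0% = full 14-3-3 plus peptide FRET controls and 100% = background without 14-3-3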
eIF4E 4G PPI: inhibitors of eIF4E and eIF4G interaction in translation initiation; 0.37% of 220,000 active; AID 782; P63073+Q04637; TR-FRET eIF4E-eIF4GI(517-606) binding, 2 h; inhibition, % at 21.7 µM;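 active = inhibition above about 30%, limit read from the data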;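 note: 0% = full FRET control wells and 100% = background wells lacking eIF4GI fragment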
Hck Nef HTS: human Hck-Nef kinase inhibition; 0.68% of 220,000 active; AID 463187; inhibition, % at 20 µM; Recombinant Hck-YEEI plus Nef, Z-Lyte FRET kinase assay; P08631;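 active = Hck-Nef kinase inhibition above about 50%, limit read from the data; inactive = inhibition below that limit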;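 note: 0% = DMSO with Hck plus Nef and 100% = Hck alone without Nef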
Mcl1 Bid PPI: disrupts binding of human Mcl-1 to Bid peptide; Q07820; TR-FRET Mcl-1/Bid-Dy647 peptide binding, 1536-well; inhibition, % at 21.7 µM; 0.97% of 220,000 active;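 active = compounds that cut the binding signal by more than half at the single screening dose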;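 note: His-tagged Mcl-1 with europium anti-His antibody binding Bid BH3 peptide; 0% = Mcl-1 plus peptide wells and 100% = peptide-only wells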
Mcl-1 Bim block: inhibitors of Bim-Mcl-1 interaction, human. Q07820. Bead-based flow cytometry, Bim peptide-Mcl-1 binding. inhibition, % at 10 µM. 0.1% of 190,000 active. AID 1009; in the data active = inhibition above about 40%;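 note: 0% = no compound tracer wells and 100% = peptide blocker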
Mcl1 Noxa PPI: Mcl-1/Noxa interaction inhibition; inhibition, % at 21.7 µM; TR-FRET Mcl-1/Noxa peptide binding, 2 h; 1.5% of 220,000 active; Q07820;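 active = compounds that cut the protein-peptide binding signal by more than 50% relative to plate controls in a single-dose test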;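 note: His-tagged Mcl-1 with rhodamine Noxa BH3 peptide and terbium anti-His antibody; 0% = Mcl-1 plus Noxa peptide wells and 100% = peptide-only wells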
Numbers without * were called inactive; [ ] = remark or other dose.

CN(C)c1ccc(S(=O)(=O)c2ccc(Cl)cc2)cc1 was read as 14-3-3 Bad inh 5.4, eIF4E 4G PPI -8.8, Hck Nef HTS 2.6, Mcl1 Bid PPI -21.1, Mcl-1 Bim block 0.0 and Mcl1 Noxa PPI 3.9.
CC1(C)CC(=O)C(C2(O)C(=O)N(Cc3ccccc3)c3ccccc32)CO1 (stereo not drawn) was read as 14-3-3 Bad inh 11.6, eIF4E 4G PPI -3.1, Hck Nef HTS 7.6, Mcl1 Bid PPI -23.1, Mcl-1 Bim block 0.0 and Mcl1 Noxa PPI -14.3.
Screening CCC(SC1=Nc2ccccc2C2=NC(CC(C)C)C(=O)N12)C(=O)Nc1ccc2c(c1)OCO2 (stereo not drawn) returned 14-3-3 Bad inh 1.6, eIF4E 4G PPI -0.2, Hck Nef HTS -0.7, Mcl1 Bid PPI -34.5, Mcl-1 Bim block -3.0 and Mcl1 Noxa PPI 62.1*.
CN(C)Cc1cc(O)c(CN(C)C)cc1O was read as 14-3-3 Bad inh 8.6, eIF4E 4G PPI 16.4, Hck Nef HTS -159.8, Mcl1 Bid PPI -153.3 and Mcl1 Noxa PPI 60.0*.
For CS(=O)(=O)c1ccc(Cl)c(NC(=O)CCc2ccccc2)c1 the results were 14-3-3 Bad inh -1.8, eIF4E 4G PPI -3.7, Hck Nef HTS 31.4, Mcl1 Bid PPI -7.0, Mcl-1 Bim block -2.0 and Mcl1 Noxa PPI 13.8.
COc1ccc(-n2c(Cc3cccn3C)nnc2SCC(=O)Nc2ccccc2)cc1 was read as 14-3-3 Bad inh 2.3, eIF4E 4G PPI 3.3, Hck Nef HTS 15.5, Mcl1 Bid PPI -42.1, Mcl-1 Bim block 0.0 and Mcl1 Noxa PPI 14.9.
`CCCNC(=O)c1c(N)n(-c2cccc(OC)c2)c2nc3ccccc3nc12` gave 14-3-3 Bad inh -8.3, eIF4E 4G PPI 3.1, Hck Nef HTS 76.5*, Mcl1 Bid PPI -1.2, Mcl-1 Bim block 0.0 and Mcl1 Noxa PPI 16.0.
`COC(=O)c1ccc(/C=C(\C#N)c2nc3ccccc3s2)cc1` gave 14-3-3 Bad inh 41.4, eIF4E 4G PPI 3.6, Hck Nef HTS 0.8, Mcl1 Bid PPI 59.0*, Mcl-1 Bim block 0.0 and Mcl1 Noxa PPI 59.2*.
`Cc1ccc(NC(=O)CSc2nnc(-c3ccco3)c(-c3ccco3)n2)cc1` gave 14-3-3 Bad inh -5.7, eIF4E 4G PPI 1.2, Hck Nef HTS 10.2, Mcl1 Bid PPI 2.3, Mcl-1 Bim block 2.0 and Mcl1 Noxa PPI 90.2*.
`O=C(NCCc1c[nH]c2ccccc12)C(=O)NCC1OCCN1S(=O)(=O)c1cc(F)ccc1F` (stereo not drawn) gave 14-3-3 Bad inh -4.5, eIF4E 4G PPI -1.7, Hck Nef HTS 27.0, Mcl1 Bid PPI -51.0 and Mcl1 Noxa PPI -6.7.
COc1ccc(CCNC(=O)C23CCC(C)(C(=O)O2)C3(C)C)cc1OC (stereo not drawn) was read as 14-3-3 Bad inh -0.9, eIF4E 4G PPI 2.9, Hck Nef HTS 17.4, Mcl1 Bid PPI -13.6, Mcl-1 Bim block 2.0 and Mcl1 Noxa PPI 1.8.
For O=C(CSc1nnc(CNc2ccc(F)cc2)o1)c1ccccc1 the results were 14-3-3 Bad inh -13.6, eIF4E 4G PPI 8.5, Hck Nef HTS 24.7, Mcl1 Bid PPI -55.6, Mcl-1 Bim block -4.0 and Mcl1 Noxa PPI 11.5.
`O=C(CNCC1CCCO1)N1CCN(S(=O)(=O)c2ccc3ccccc3c2)CC1` (stereo not drawn) gave 14-3-3 Bad inh 73.3*, eIF4E 4G PPI 6.4, Hck Nef HTS -0.2, Mcl1 Bid PPI 15.3, Mcl-1 Bim block 2.0 and Mcl1 Noxa PPI 26.2.
Screening COC(=O)COc1cc(Cl)c(C=O)cc1OC returned 14-3-3 Bad inh -9.4, eIF4E 4G PPI 1.5, Hck Nef HTS 18.3, Mcl1 Bid PPI 0.5, Mcl-1 Bim block -2.0 and Mcl1 Noxa PPI 0.2.
For CC(=O)c1ccc(OCC(O)CN2CCOCC2)cc1 (stereo not drawn) the results were 14-3-3 Bad inh -0.5, eIF4E 4G PPI -0.9, Hck Nef HTS 0.7, Mcl1 Bid PPI 11.1, Mcl-1 Bim block -2.0 and Mcl1 Noxa PPI 64.4*.
Screening C=C(C)Cn1c(Sc2nnc(C)s2)nc2c1c(=O)[nH]c(=O)n2C returned 14-3-3 Bad inh -9.1, eIF4E 4G PPI 5.5, Hck Nef HTS 0.5, Mcl1 Bid PPI 89.1*, Mcl-1 Bim block 0.0 and Mcl1 Noxa PPI -16.6.
N#Cc1nc(COc2ccc(F)cc2)oc1N1CCN(Cc2ccccc2)CC1 was read as 14-3-3 Bad inh -3.5, eIF4E 4G PPI -2.3, Hck Nef HTS 0.6, Mcl1 Bid PPI 76.8*, Mcl-1 Bim block 1.0 and Mcl1 Noxa PPI 2.8.
For CCCc1nc(-c2ccc(-c3ccc(F)cc3)cc2)no1 the results were 14-3-3 Bad inh 8.8, eIF4E 4G PPI -3.4, Hck Nef HTS 3.0, Mcl1 Bid PPI 1.1, Mcl-1 Bim block 0.0 and Mcl1 Noxa PPI 3.9.
Cc1ccc(-c2cc(C(=O)N3CCN(c4ccc(F)cc4)CC3)c3ccccc3n2)o1 was read as Hck Nef HTS 0.1, Mcl1 Bid PPI -62.4, Mcl-1 Bim block 0.0 and Mcl1 Noxa PPI 44.0.
`Cc1ccc2cc(C(=O)O)c(C)nc2c1` gave 14-3-3 Bad inh 79.2*, eIF4E 4G PPI -11.0, Hck Nef HTS -0.6, Mcl1 Bid PPI 34.1, Mcl-1 Bim block -5.0 and Mcl1 Noxa PPI 28.8.
For CN(C)S(=O)(=O)N1CCN(S(=O)(=O)N2CCOCC2)CC1 the results were 14-3-3 Bad inh 1.1, eIF4E 4G PPI 2.2, Hck Nef HTS 56.8*, Mcl1 Bid PPI -0.1, Mcl-1 Bim block -1.0 and Mcl1 Noxa PPI 1.4.
For Cc1ccc([N+](=O)[O-])cc1N=Cc1ccc(Br)s1 the results were 14-3-3 Bad inh 73.5*, eIF4E 4G PPI 2.0, Hck Nef HTS -0.8, Mcl1 Bid PPI -19.0, Mcl-1 Bim block 0.0 and Mcl1 Noxa PPI 0.1.
`O=C(CCCN1C(=O)c2cccc3cccc(c23)C1=O)N1CCN(c2ccccc2O)CC1` gave 14-3-3 Bad inh 2.2, eIF4E 4G PPI 8.0, Hck Nef HTS 2.3, Mcl1 Bid PPI -22.3, Mcl-1 Bim block -4.0 and Mcl1 Noxa PPI 55.1*.
For CCCCCCCCOC(=O)c1c(CSC(=N)N)n(C)c2cc(Br)c(OC(C)=O)cc12 the results were 14-3-3 Bad inh 85.2*, eIF4E 4G PPI -1.9, Hck Nef HTS -36.9, Mcl1 Bid PPI 2.4 and Mcl1 Noxa PPI -12.3.
`CCNc1cc2oc(=O)c(CN3CCOCC3)c(C)c2cc1C` gave 14-3-3 Bad inh 2.5, eIF4E 4G PPI 0.3, Hck Nef HTS 82.4*, Mcl1 Bid PPI -14.2, Mcl-1 Bim block 0.0 and Mcl1 Noxa PPI 12.8.
`Cc1nn(-c2ccccc2)c(Cl)c1/C=N/NC(=O)CCNc1n[nH]c(=O)[nH]c1=O` gave 14-3-3 Bad inh -1.9, eIF4E 4G PPI -1.5, Hck Nef HTS -5.5, Mcl1 Bid PPI -37.2 and Mcl1 Noxa PPI 13.3.
COc1cc(NS(=O)(=O)c2ccc(NC(=S)NC(=O)c3ccco3)cc2)nc(OC)n1 was read as 14-3-3 Bad inh 5.0, eIF4E 4G PPI -7.3, Hck Nef HTS 26.0, Mcl1 Bid PPI -91.2 and Mcl1 Noxa PPI 14.4.
Screening O=C(CCc1nnc(-c2ccc3c(c2)OCO3)o1)NC(c1cccnc1)C(F)(F)F (stereo not drawn) returned 14-3-3 Bad inh 0.3, eIF4E 4G PPI 0.2, Hck Nef HTS 21.4, Mcl1 Bid PPI -4.0, Mcl-1 Bim block 0.0 and Mcl1 Noxa PPI 12.2.
